Source: PubChem BioAssay
Values without a mark were called inactive. Calls of active or inactive are those of the source.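 The calls were made as follows, unless noted: active = mean inhibition above 46.5%, the solvent-only control mean plus 3 SD; inactive = the rest.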

How the values were obtained:
[1] = test system: transactivating tegument protein VP16 (Human herpesvirus 1); test: VP16 transactivation reporter inhibitors, counter-screen for SRC2 inhibitor project, cell-based, luminescence, single concentration (AID 652007; in the data active = inhibition above about 36%); settings: cell-based VP16 transactivation luciferase reporter, at 8.9 µM, active compounds read high
[2] = molecular target: Nuclear receptor coactivator 2 (Homo sapiens) (UniProt Q15596); test: SRC2 coactivator transcriptional activity inhibitors, confirmation, cell-based, luminescence, HEK293, triplicate (AID 652008); settings: HEK293 GAL4-SRC2 luciferase reporter, at 8.9 µM, active compounds read high;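 also: 0% = DMSO-treated cells and 100% = Gossypol at 36 µM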
Sequence of Nuclear receptor coactivator 2 (Homo sapiens) (Q15596 whole entry, looked up, the tested form may be a part): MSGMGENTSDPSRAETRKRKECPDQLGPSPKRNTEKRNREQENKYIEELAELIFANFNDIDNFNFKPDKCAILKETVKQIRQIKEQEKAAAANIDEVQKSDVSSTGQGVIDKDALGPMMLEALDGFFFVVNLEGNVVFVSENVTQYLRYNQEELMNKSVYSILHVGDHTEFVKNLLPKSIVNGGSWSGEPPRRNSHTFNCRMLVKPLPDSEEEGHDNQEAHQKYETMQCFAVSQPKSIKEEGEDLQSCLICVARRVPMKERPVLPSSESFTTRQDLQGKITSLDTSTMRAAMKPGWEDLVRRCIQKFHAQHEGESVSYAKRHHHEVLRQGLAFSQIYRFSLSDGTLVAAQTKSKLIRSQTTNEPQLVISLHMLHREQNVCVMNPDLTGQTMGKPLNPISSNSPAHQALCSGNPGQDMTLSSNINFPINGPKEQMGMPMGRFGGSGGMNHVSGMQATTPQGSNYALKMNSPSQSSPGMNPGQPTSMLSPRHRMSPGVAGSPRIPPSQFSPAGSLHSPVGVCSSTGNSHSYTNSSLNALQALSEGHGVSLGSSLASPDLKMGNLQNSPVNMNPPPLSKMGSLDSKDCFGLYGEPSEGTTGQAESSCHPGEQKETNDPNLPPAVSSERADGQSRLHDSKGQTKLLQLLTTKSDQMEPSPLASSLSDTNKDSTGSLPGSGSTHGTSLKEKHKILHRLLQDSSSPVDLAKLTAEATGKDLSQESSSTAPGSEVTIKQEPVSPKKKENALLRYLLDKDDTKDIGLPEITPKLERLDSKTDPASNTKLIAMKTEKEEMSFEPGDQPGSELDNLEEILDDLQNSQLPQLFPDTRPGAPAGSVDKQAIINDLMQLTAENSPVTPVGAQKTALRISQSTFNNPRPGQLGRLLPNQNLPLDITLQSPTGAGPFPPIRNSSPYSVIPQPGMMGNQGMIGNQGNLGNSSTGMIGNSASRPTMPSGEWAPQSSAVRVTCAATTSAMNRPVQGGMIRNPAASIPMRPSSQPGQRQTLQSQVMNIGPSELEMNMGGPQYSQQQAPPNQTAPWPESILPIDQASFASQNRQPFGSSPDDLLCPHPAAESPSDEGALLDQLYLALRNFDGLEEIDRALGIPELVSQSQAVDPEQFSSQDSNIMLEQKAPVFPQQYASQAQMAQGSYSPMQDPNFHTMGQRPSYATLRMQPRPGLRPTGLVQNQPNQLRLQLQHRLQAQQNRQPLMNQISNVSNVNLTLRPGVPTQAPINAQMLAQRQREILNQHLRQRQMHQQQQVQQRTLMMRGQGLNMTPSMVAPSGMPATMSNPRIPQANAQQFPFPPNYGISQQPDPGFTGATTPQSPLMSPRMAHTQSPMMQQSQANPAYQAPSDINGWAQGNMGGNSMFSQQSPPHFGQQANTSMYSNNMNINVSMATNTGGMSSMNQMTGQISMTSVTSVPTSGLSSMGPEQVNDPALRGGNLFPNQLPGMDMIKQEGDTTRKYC

SMILES | inhibition [1] | inhibition [2]
CCc1ccc(C(=O)Nc2nc3ccccc3[nH]2)cc1 | -1% | 45.8%
CC(Oc1ccc(Cl)cc1Cl)C(=O)NCCCn1ccnc1 (stereo unspecified) | -8.12% | -15.5%
COc1ccc(OC)c(C2C(C#N)=C(N)Oc3c2c(C)nn3-c2cccc(Cl)c2)c1 (stereo unspecified) | 3% | 4.46%
CC(=O)N1/C(=C/c2ccc(N(C)C)cc2)C(=O)c2ccccc21 | 13.3% | 72.6% (active)
O=C(O)c1cccc(CSc2nnc(COc3ccccc3)o2)c1 | 15.7% | 34.5%
COc1ccc(CNC(=O)COC(=O)CCCOc2ccc(Cl)cc2Cl)cc1 | 13% | 15.7%
CCN(CC)c1ccc(/C=N/Nc2nn[nH]n2)cc1 | -13.6% | 43.4%
COc1ccc(CNCCNC(=O)c2cccs2)c(OC)c1OC | 8.76% | 9.01%
COc1cc(SC)ccc1C(=O)Nc1ncc(C)s1 | 10.3% | 24%
COc1ccc(CC(=O)NNC(=O)c2ccc(Br)o2)cc1 | -9.53% | -27.1%
Cc1ccc([N+](=O)[O-])cc1N(CC(=O)Nc1ccc(S(=O)(=O)Nc2cccc(C(F)(F)F)c2)cc1)S(C)(=O)=O | -13.7% | -3.19%
CC(Sc1nnc(CN2CCCC2)n1Cc1ccccc1)C(=O)Nc1ccc(F)cc1 (stereo unspecified) | 1.17% | -5.19%
CC(C)(C)c1ccccc1NC(=O)CN1C(=O)NC2(CCCC2)C1=O | -13.7% | -9.65%
O=C(O)c1cccc(CSc2nnc(-c3ccc(Cl)cc3)o2)c1 | 41.3% (active) | 43.1%
CCOc1ccc(N2CC(C(=O)Nc3ccc4c(c3)OCCO4)CC2=O)cc1 (stereo unspecified) | -5.36% | -6.17%
COC(=O)c1ccc(CSc2nc3sc(C)c(C)c3c(=O)[nH]2)cc1 | -20.1% | -17.4%
O=[N+]([O-])c1ccc(Sc2nccn2Cc2ccccc2)c([N+](=O)[O-])c1 | 4.42% | 32.1%

SMILES | inhibition [1] | inhibition [2]
O=C(O)c1ccc(Nc2nc3c(s2)CCCC3)cc1 | -31% | 10.9%
COc1cc(OC)nc(Nc2nc(C(N)Cc3ccc(F)cc3)cs2)n1 (stereo unspecified) | -4.22% | -0.34%
Cc1cc(C)cc(NC(=O)Nc2cc(S(=O)(=O)N(C)C)ccc2C)c1 | -9.93% | -21.3%
CC(OC(=O)CN1C(=O)NC2(CCCC2)C1=O)c1ccc(F)cc1 (stereo unspecified) | -16.9% | -26.5%
O=C(CCCN1C(=O)/C(=C/c2ccccc2Cl)SC1=S)NCCCN1CCOCC1 | 33.6% | 45.9%
CC1(C(=O)NS(=O)(=O)Cc2ccccc2C(F)(F)F)CCN1C(=O)c1ccco1 (stereo unspecified) | 0.06% | -19.7%
Cc1ccc(S(=O)(=O)CCSC(=N)N)cc1 | 2.05% | 6.17%
COc1cccc(NC(=O)Nc2nnc(N3C(C)CCCC3C)s2)c1 (stereo unspecified) | -51.2% | -7.93%
O=C(Nc1cccc(-c2cccc(Cl)c2)c1)C1CCN(Cc2ccccn2)CC1 | -2.92% | 17.7%
Cc1cc(C(=O)NNS(=O)(=O)c2cc(C(=O)O)ccc2Cl)c(C)n1-c1ccccc1 | 2.27% | 45.4%
C[C@@H]1C[C@@H]2O[C@H]2CCCCC(=O)Cc2cc(O)cc(O)c2C(=O)O1 | 53.1% (active) | 28.7%
O=C(CSCCO)Nc1ccc(C23CC4CC(CC(C4)C2)C3)cc1 | -57.7% | 41.9%
COc1ccc([C@H]2CC(=O)C=C(c3ccc(Oc4ccccc4)cc3)C2)cc1OC | 10.7% | 15.4%
C=C1C(=O)[C@@]23[C@H](O)C[C@@H]4C(C)(C)CC[C@H](O)[C@]4(C)[C@@H]2C[C@H](O)[C@@H]1[C@H]3O | 4.46% | 54% (active)
COc1ccc(NC(=O)Cc2nnc(SCC(=O)Nc3ccc(F)cc3)n2C)cc1 | -17.1% | -24%
Fc1ccc(-c2nnc(NC3=NCCCCC3)o2)cc1 | -10.8% | 31.4%
